In the library only some 3.1% were active in any assay of this set; here they are far more common.
PAX8 inh HTS – PAX8 transcriptional activity inhibition; 1.2% of 360,000 active; inhibition, % at 12.6 µM; AID 652154; RMG-I TPO-luciferase reporter, SteadyGlo, 24 h;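 active = mean replicate inhibition at least 60% with every replicate also reaching 60%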;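 note: luciferase light reporting Pax8 driven TPO promoter activity; plate controls were median of neutral control wells for no effect and mitoxantrone controls for full effect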
miR122 inh – miR-122 inhibition in Huh7 cells | Huh7 miR-122 Renilla luciferase sensor, 48 h; neutral wells = 0, positive control = 100 | activation (reporter increase), % at 12.5 µM | 0.3% of 340,000 active | AID 602342;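 active = mean replicate activation score at least 90 and every replicate individually at or above 90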;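 note: higher luciferase means less miR-122 activity so hits act as miR-122 inhibitors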
HIV Env fusion – blocks HIV Env-driven cell-cell fusion. 1.1% of 360,000 active. HeLa-JRFL Env/CEM21 cell fusion, luciferase. inhibition, % at 12.3 µM;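 active = mean replicate inhibition score of at least 50 and every replicate individually at or above 50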;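 note: 0% = plate neutral controls and 100% = maraviroc near 300 nM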
GSIS activator – GLuc luminescence reporter in INS-1E cells, primary screen for activators of glucose-dependent secretion of insulin; INS-1E GLuc reporter insulin secretion, 2-3 h; activation, % at 16.6 µM; 0.61% of 370,000 active; AID 743287;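 active = lowest replicate activation of at least 40%, so every replicate reaches that level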;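 note: 0% = median of neutral control wells and 100% = median of IBMX positive control wells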
EWS-Fli inh – inhibitors of EWS/Fli oncoprotein transcriptional activity | 0.67% of 350,000 active | inhibition, % at 12.6 µM | A673 NR0B1-luciferase reporter, viability-normalised;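 active = mean inhibition of at least 50% after viability correction, with every replicate also passing that limit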;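 note: firefly luciferase signal divided by Alamar Blue viability fluorescence both relative to DMSO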
C2C12 statin – suppressors of simvastatin-induced myotoxicity in C2C12 myotubes. 0.78% of 330,000 active. rescue of ATP level, % at 7.49 µM. ATP luminescence, 48 h; scaled: DMSO 0, geranylgeraniol control 100;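 active = mean ATP rescue above about 67%, or every replicate alone reaching that limit, limit read from the data, passing the limit was not always enough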;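 note: myotubes were challenged with 10 µM simvastatin during compound exposure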
The depositor's hits bear a star; ? = inconclusive; · = no result given; ! = a repeat was not active; [ ] = remark or other dose.

SMILES	PAX8 inh HTS	miR122 inh	HIV Env fusion	GSIS activator	EWS-Fli inh	C2C12 statin
COC(=O)N1[C@H](C)C=C[C@]1(Cc1ccccc1)C(=O)NCCCNc1ncc(C(F)(F)F)cc1Cl	-3	0	103*	·	12	5
N#CCc1ccc(NS(=O)(=O)c2ccc(C3CCCCC3)cc2)cc1	23	182*	·	-46	-14	·
C[C@@H]1CN([C@@H](C)CO)C(=O)c2cc(NS(=O)(=O)c3ccccc3)ccc2O[C@@H]1CN(C)Cc1ccncc1	-4	26[16.7 µM]	·	-12	-7	17
Cc1noc(C)c1S(=O)(=O)Nc1ccc2c(c1)C(=O)N([C@@H](C)CO)C[C@@H](C)[C@H](CN(C)S(=O)(=O)c1ccc(Cl)cc1)OCCCC[C@@H](C)O2	36	-14[16.7 µM]	1[16.7 µM]	8	12	-10
CC(C)(C)c1cc(C(=O)NNc2cccc(Cl)c2)n(Cc2ccccc2)n1	-16	126*	11	-38	-55	61
Cc1ccc2c(Cl)c(C)c(N3CCCCC3)nc2n1	·	·	-33	53*	·	·
CCCNC(=O)C[C@H]1C[C@H]2c3cc(NC(=O)c4cccnc4)ccc3O[C@H]2[C@@H](CO)O1	-7	1[16.7 µM]	8[16.7 µM]	0	0	-3
CO[C@@H]1CN(C)C(=O)c2cc(NS(C)(=O)=O)ccc2OC[C@@H](C)N(S(C)(=O)=O)C[C@@H]1C	·	-5[16.7 µM]	·	8	-5	3
O=C(Nc1cccnc1)c1ccc(CN2CCc3ccccc3C2)cc1	7	-6	54*	·	·	-1
C[C@@H]1CN([C@@H](C)CO)C(=O)c2cc(NS(=O)(=O)c3ccc(F)cc3)ccc2O[C@H]1CN(C)Cc1ccc(-c2ccccc2)cc1	·	-26[16.7 µM]	·	-13	2	71*
C[C@@H]1CN([C@@H](C)CO)C(=O)Cc2cc(NC(=O)CCC(F)(F)F)ccc2O[C@H]1CN(C)Cc1ccc(Oc2ccccc2)cc1	90*	-15[16.7 µM]	-4[16.7 µM]	-20	13	87*
COc1ccc(Br)cc1C1SCCN1S(C)(=O)=O (configuration not stated)	·	1	·	·	·	118*
Cc1ccc(C2=NOC3(CC(=O)N(c4ccccc4)C3=O)C2)cc1 (configuration not stated)	14	1	2	-1	6	76*
C[C@@H]1CN([C@H](C)CO)C(=O)c2cccc(NC(=O)c3cnccn3)c2O[C@H]1CN(C)C(=O)Nc1cccc2ccccc12	35	5[16.7 µM]	10[16.7 µM]	-3	-14	29
C[C@@H]1CN([C@H](C)CO)C(=O)c2cc(C3=CCCC3)cnc2O[C@H]1CN(C)Cc1cccnc1	·	·	-14[16.7 µM]	3	-3	13
O=C(NC[C@@H]1CC[C@H]2[C@H](CN2Cc2ccc(Oc3ccccc3)cc2)O1)C1CCOCC1	-17	·	12[16.7 µM]	·	5	·
Cc1nc(Nc2ccc(O)cc2)c2c3c(sc2n1)CCCC3	17	16	12	3	37	-4
Cc1cc(C)c2nc(Cl)c(CN(Cc3ccco3)C(=O)Nc3ccccc3C)cc2c1	·	20	·	·	56*	-170
O=C(c1ccc2c(c1)OCO2)N1C[C@@H]2N[C@H](C1)C2c1ccc(-c2cccnc2)cc1 (some centres not stated)	2	·	·	3	64*!	·
CC(=O)Nc1ccc(S(=O)(=O)Oc2ccc(N3C(=O)C4CCCCC4C3=O)cc2)cc1 (configuration not stated)	8	-1	14	-51	·	124*
CSc1cccc(NS(=O)(=O)c2ccccc2)c1	·	-35	·	·	·	11
C=CCc1c(Cl)nc(C)nc1NCc1ccccc1	2	-7	59*	-5	11	17
O=C(Nc1cccc(C(=O)O)c1)Nc1ccc2c(c1)OCO2	103*	3	83*	10	79*	-14
C=C1C(=O)[C@]23C[C@H]1CC[C@H]2[C@]1(C)[C@@H](OC(C)=O)CC[C@@](C)(C(=O)O)[C@H]1C[C@@H]3OC(C)=O	86*	-6	-20	-41	10	13
COc1cc(NC(=O)NCc2ccco2)ccc1-c1ccc(NC(=O)NCc2ccco2)cc1OC	67*	10	-50	9	-8	-1
SMILES	PAX8 inh HTS	miR122 inh	HIV Env fusion	GSIS activator	EWS-Fli inh	C2C12 statin
CCNC(=O)C[C@@H]1CC[C@H]2[C@@H](COc3ccc(NC(=O)c4cscn4)cc3C(=O)N2C)O1	-6	-7[16.7 µM]	-25[16.7 µM]	3	-3	-6
C[C@@H]1CN([C@@H](C)CO)C(=O)c2cc(C#CCN(C)C)cnc2O[C@H]1CN(C)C(=O)CCN1CCCCC1	-8	-6[16.7 µM]	4[16.7 µM]	12	-10	18
CCCc1c(-c2cccc(F)c2)ncn1CCc1ccccc1OC	9	·	13	-4	24	·
COc1ccc2c3c([nH]c2c1)[C@H](CO)N(C(=O)Cc1ccccc1)CC31CN(C)C1	0	·	·	0	-22	·
CC(=O)c1cccc(NC2c3ccccc3C(=O)N2Cc2ccco2)c1 (configuration not stated)	7	0	9	8	7	4
COc1ccccc1NS(=O)(=O)c1cccc(NC(=O)c2ccc3ccccc3n2)c1	6	73	·	-5	-26	110*
C[C@@H]1CN([C@@H](C)CO)C(=O)c2cc(C#Cc3ccc(F)cc3)cnc2O[C@@H]1CN(C)C(=O)Nc1ccc(F)cc1	·	5[16.7 µM]	-8[16.7 µM]	·	-14	12
C[C@H](CO)N1C[C@H](C)[C@H](CN(C)S(=O)(=O)c2ccc(Cl)cc2)Oc2ccc(NC(=O)c3ccncc3)cc2C1=O	16	-3[16.7 µM]	·	-6	-2	-22
CCCc1c(-c2ccc(OC)cc2)ncn1CCc1ccccc1OC	18	·	13	-37	26	·
CC(C)CC#Cc1ccc2c(c1)O[C@@H](CN(C)S(=O)(=O)c1ccc(F)cc1)[C@@H](C)CN([C@@H](C)CO)S2(=O)=O	95*	17[16.7 µM]	44[16.7 µM]	5	19	-33
CCC(=O)N(C)C[C@H]1Oc2ncc(C#CC(C)(C)O)cc2C(=O)N([C@H](C)CO)C[C@H]1C	·	10[16.7 µM]	14[16.7 µM]	8	-12	0
CCN(CC)S(=O)(=O)c1ccc(N/N=C/c2cc(OC)ccc2O)nc1	68*	·	14	18	8	·
C[C@@H]1CN([C@@H](C)CO)C(=O)c2ccccc2-c2ccccc2CO[C@H]1CN(C)Cc1ccc(C(=O)O)cc1	·	·	·	1	0	·
COC(=O)CN1C(c2ccccc2)=Nc2ccc(Cl)cc2C1c1ccccc1 (configuration not stated)	·	4	105*	·	·	-1
Cc1nn(Cc2ccc(Cl)cc2Cl)c(C)c1NC(=O)c1ccc(COc2cc(Cl)ccc2Cl)o1	·	-8	·	·	·	·
CC(C)C[C@H](NC(=O)c1nc[nH]c1C(=O)NCCCCCNC(=O)OC(C)(C)C)C(=O)OC(C)(C)C	17	-8	17	-26	1	-1
O=C(C[C@H]1C=C[C@@H](NC(=O)Nc2ccc(C(F)(F)F)cc2)[C@@H](CO)O1)NCc1cccc(F)c1	12	-16[16.7 µM]	0[16.7 µM]	-27	-9	8
COc1ccc(OCc2cccc(C(=O)Nn3cc([N+](=O)[O-])cn3)c2)cc1	93*	35	?	-21	·	-26

Screens (PubChem)
